The list is not random: actives were taken first. Their share in the collection is about 2.3%.
USP1-UAF1 inh: USP1/UAF1 (human) deubiquitinase inhibition. AID 743255. recombinant USP1/UAF1, Ub-Rhodamine cleavage fluorescence. 0.23% of 390,000 active. Potency, µM (highest dose often 57.1 µM), for the others: at the highest dose activity change, negative = inhibition, hits mostly inhibitors. O94782; note: potency is the fitted concentration of half-maximal effect; nearly all actives have a fitted effect of over 60% in size
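1 nM enzyme complex + cpd, 15 min RT; start with Ub-Rho 150nM final; kinetic fluorescence ex 480/em 540, 6 reads q60 s. Buffer 50mM HEPES pH 7.8, 0.5mM EDTA, 0.1 mg/ml BSA, 1mM TCEP, 0.01% Tween-20.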
Tau fibril FP: tau fibrillization inhibition (FP); P10636; K18 P301L tau heparin fibrillization, Alexa594 FP, 6 h; Potency, µM (series often up to 57.7 µM), for the others: at the top dose activity, negative = inhibition, actives largely listed as inhibitors; 0.39% of 280,000 active; note: potency is the fitted concentration of half-maximal effect; nearly all actives have a fitted effect of over 55% in size
Target sequence (P10636 561-689 P618L limits assumed): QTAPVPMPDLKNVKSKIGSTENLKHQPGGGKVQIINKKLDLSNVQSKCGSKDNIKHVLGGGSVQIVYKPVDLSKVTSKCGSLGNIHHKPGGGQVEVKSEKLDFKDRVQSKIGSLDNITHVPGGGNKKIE
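Human K18 P301L fragment (15 uM unlabeled plus 0.24 uM Alexa 594-labeled) in 100 mM sodium acetate pH 7 with compound, aggregation induced by 20 uM heparin for 6 hr at 37 C. ThT (30 uM) added for 1 hr, then Alexa 594 FP read.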
Tau ThT inhib: blocks human tau fibril formation measured by thioflavin T; P10636; recombinant tau K18 P301L, heparin-induced fibrillization, ThT fluorescence; 2.1% of 270,000 active; Potency, µM (doses to about 57.4 µM), for inactives: at the highest dose activity, negative = inhibition, usual class: inhibitors; AID 1460; note: potency is the fitted concentration of half-maximal effect; nearly all actives have a fitted effect of over 55% in size
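Heparin-induced (20 uM) aggregation of recombinant human K18 P301L tau, 15 uM unlabeled with 0.24 uM labeled, pH 7 acetate buffer, 6 hr at 37 C with compound. Fibrils quantified by 30 uM ThT fluorescence after 1 hr ambient incubation.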
Tau fluor counter: counter-screen for tau fibril formation inhibitors | Potency, µM (top dose mostly 57.7 µM), for inactives: at the top dose activity change, negative = decrease | 0.93% of 280,000 active | AID 1463 | tau K18 P301L Alexa594 fluorescence, heparin fibrillization; note: potency is the fitted concentration of half-maximal effect; nearly all actives have a fitted effect of over 55% in size
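Human tau K18 P301L (15 uM unlabeled, 0.24 uM Alexa 594-labeled) in 100 mM sodium acetate pH 7 with 20 uM heparin, 6 hr at 37 C. ThT 30 uM added, 1 hr ambient; Alexa 594 FP and total fluorescence read at 555/632 nm.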
Coupling enz: coupling enzyme interference in Giardia aldolase counter-screen; coupling enzyme system counterscreen, AmpLite Red fluorescence; activity change, negative = inhibition, % at 58.2 µM, hits read low; 0.67% of 290,000 active; in the data active = activity change below about -30%
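Counterscreen of the coupled detection system alone, without aldolase: glyceraldehyde-3-phosphate coupling enzymes plus AmpLite Red readout. Compounds at 57.5 uM final, 10 min RT preincubation, 20 min RT reaction, fluorescence 525/598 nm.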
The depositor's hits bear a star; ? = inconclusive; / = no result shown; [ ] = another dose, or the depositor's remark. Unless noted, calls come from the whole dose curve; as a rule, active = well fitted curve in the direction sought with a large enough effect; inconclusive = small, poorly fitted or top-dose-only effect, or another doubt; inactive = no such curve, though single readings can be large; an effect the other way counts as inactive or inconclusive. % is set by controls: 0 for no effect and ±100 for the full control effect.

SMILES	USP1-UAF1 inh	Tau fibril FP	Tau ThT inhib	Tau fluor counter	Coupling enz
COc1ccc(-c2csc(Nc3ncccc3C)n2)cc1	-31.3%	-4.4%	-7.3%	-1.9%	-0.7
CC(C)(C)c1cc(-c2nc(N)nc(N)n2)cc(C(C)(C)C)c1	-0.5%	28.2µM*	?	-6.5%	-2.5
COc1ccc(-c2nc(-c3ccccc3)c(-c3cc([N+](=O)[O-])ccc3C)[nH]2)cc1O	-22.0%	3.8%	?	14.1µM*[quencher]	-9.7
Cc1cc(Nc2sc(C(=O)c3ccc(F)cc3)c(N)c2C(=O)Nc2ccc(F)cc2)ccc1Cl	-13.2%	-12.0%	20µM*	10µM*[quencher]	/
COc1ccc(Nc2nc(-c3cccs3)cs2)c(OC)c1	-18.7%	11.1%	11.2µM*	15.8µM*[quencher]	-5.5
O=C1c2cccc(O)c2C(=O)c2c(O)cccc21	/	-5.9%	?	?	0.4
CC(C)C(C)(C#N)NC(=O)CSc1nc2scc(-c3ccco3)c2c(=O)n1-c1ccccc1 (centres undefined)	-8.5%	7.94µM*	10µM*	-18.4%	1.8
CCc1ccccc1NC(=O)Nc1ccc2snnc2c1	-31.6%	?	-0.2%	?	/
Oc1ccc(-c2csc(Nc3ncccn3)n2)c(O)c1	-19.4%	?	?	?	1.7
COc1ccc(N=Cc2cc(Cc3ccccc3Cl)cc([N+](=O)[O-])c2O)cc1OC	?	?	10µM*	-29.0%	1.7
O=C1C=C(Nc2ccccc2C(=O)O)c2ccccc2C1=O	7.94µM*	?	/	?	-48.9*
CC(=O)N/C(=C\c1ccccc1)C(=O)OCC(=O)c1c(N)n(C)c(=O)n(C)c1=O	-1.7%	/	/	/	/
Cc1cccc(N(C)C(CNS(=O)(=O)c2ccccc2)c2ccccc2)c1 (centres undefined)	-22.4%	11.0%	-11.3%	?	/
O=Cc1s/c(=N\S(=O)(=O)c2ccccc2)n(CCCCl)c1Cl	-18.9%	?	28.2µM*	-11.6%	-0.9
CCc1ccccc1NS(=O)(=O)c1ccc2c(c1)CC(=O)N2	-1.9%	-9.3%	-0.4%	-9.6%	/
CSc1sc(-c2n[nH]c(=S)n2C)c2c1C=CCC2	-18.2%	-12.9%	/	-28.3%	-33.7*
Cc1ccc(CCNC(=O)c2ccc(CNS(=O)(=O)c3ccc(F)cc3)cc2)cc1	2.8%	-13.9%	?	-1.7%	/
O=C(Nc1ccc(C(=O)Nc2ccc(C(=O)Nc3ccc(S(=O)(=O)O)c4cc(S(=O)(=O)O)cc(S(=O)(=O)O)c34)cc2)cc1)Nc1ccc(C(=O)Nc2ccc(C(=O)Nc3ccc(S(=O)(=O)O)c4cc(S(=O)(=O)O)cc(S(=O)(=O)O)c34)cc2)cc1	/	?	?	-12.8%	6.6
O=C1c2ccc(O)c(O)c2C(=O)c2c(O)ccc(O)c21	/	12.6µM*	1.41µM*	2.51µM*[quencher]	-0.9
CCCN(CCC(=O)Nc1cc(OC)cc(OC)c1)CC1CC1	-12.2%	11.0%	-11.3%	-8.1%	-35.6*
CCc1ccc(OCC(=O)NC(NC(=S)Nc2ccccc2C)C(Cl)(Cl)Cl)cc1 (centres undefined)	-7.9%	4.9%	6.3%	4.7%	3.7
CCCC(=O)C1=C(c2ccccc2)C(C#N)(C#N)C(C#N)=C1N	-8.1%	?	28.2µM*	?	-14.9
NNC(=O)c1oc2nc(-c3cccs3)cc(-c3ccco3)c2c1N	/	/	/	/	-0.6
CCOC(=O)c1c(C)[nH]c(N=Nc2ccc(OC)cc2)c1C	-19.5%	?	/	3.16µM*[quencher]	-13.2
Cc1ccc(NC(=O)/C(C#N)=C/c2cc(C)n(-c3ccc(F)cc3)c2C)cc1C	?	-4.1%	-2.2%	1.0%	/
SMILES	USP1-UAF1 inh	Tau fibril FP	Tau ThT inhib	Tau fluor counter	Coupling enz
CC(=O)N(C)C1=C(O)c2ccccc2C(=O)C1=O	?	?	28.2µM*	-21.1%	/
CN=c1scc(C)n1/N=C/c1ccc(O)cc1	-18.3%	9.9%	?	-25.1%	-2.8
Cc1nc(C)c(-c2csc(Nc3ccc(C(=O)O)c(O)c3)n2)s1	-5.2%	/	/	/	-2.2
O=Cc1c(Sc2ccccc2)nc2ccccn2c1=O	-10.2%	-15.6%	?	-27.4%	2.2
O=[N+]([O-])c1ccc(C=Nc2cccc3ccccc23)s1	14.1µM*	-0.9%	?	-23.8%	-27.6
CCOCC(O)CNc1ccccc1 (centres undefined)	-5.2%	1.2%	-9.1%	-8.1%	-0.5
C(=N\Nc1nc2ccccc2s1)/c1cccs1	-5.0%	?	14.1µM*	14.1µM*[quencher]	-0.7
COc1ccc(NS(=O)(=O)c2ccc(C)c(C(=O)N(C)Cc3ccc(C)cc3)c2)cc1	-5.1%	/	/	/	/
O=c1ccc(N=Nc2ccccc2)ccc1O	-8.5%	-3.2%	4.47µM*	?	5.0
CCC(C(=O)O)N1C(=O)/C(=C/C(C)=C/c2ccccc2)SC1=S (centres undefined)	-11.7%	-11.6%	17.8µM*	-21.7%	19.6
CCOC(=O)c1ccc(NC(=O)c2cnn(-c3ccc(C)cc3C)c2C2CCN(C(=O)OC(C)(C)C)CC2)cc1	?	-10.9%	0.5%	-18.7%	/
C=C(C)COc1ccc(-c2n[nH]c(C)c2-c2ccc(OC)cc2)c(O)c1	-10.5%	?	-18.6%	25.1µM*[quencher]	-5.0
COc1cccc(Nc2nc3ccc(OC)cc3s2)c1	?	6.8%	12.6µM*	12.6µM*[quencher]	-5.8
CCCN1C(=O)S/C(=C/c2ccc(N3CCOCC3)o2)C1=O	28.2µM*	?	?	?	-48.2*
Cc1noc(-c2ccccc2OCC(=O)Nc2cccc([N+](=O)[O-])c2)n1	-19.1%	7.5%	?	-28.7%	/
O=C(O)CN1C(=O)/C(=C/c2ccsc2)SC1=S	-24.1%	-5.6%	-13.4%	7.3%	13.2
O=C(C[C@@H]1C/C=C\CCC(=O)O[C@H](c2ccccc2)CNC1=O)N[C@H](CO)Cc1ccccc1	-23.5%	/	/	/	/
CCOc1ccc2nc3sc(C(=O)N4CCOCC4)c(N)c3cc2c1	-0.8%	?	7.08µM*	?	-29.9
COc1cccc(CCNc2ncnc3c2nnn3C)c1	-13.1%	-10.1%	0.8%	3.7%	/
COc1cc(O)c2c(=O)c(O)c(-c3ccc(O)c(O)c3)oc2c1	/	-1.9%	5.01µM*	20µM*[quencher]	1.0
CCCCn1c(SCC(N)=O)nc2ccc(N3CCOCC3)cc2c1=O	-17.3%	0.5%	-7.4%	-13.5%	-40.3*
O=C(CNC(=O)c1ccccc1)NC1(C(=O)NC2CCCC2)CCCCC1	-24.0%	?	-10.6%	2.82µM*[quencher]	3.1
Cc1ccc(OCCSc2nc3ccc(NC(=O)c4cccs4)cc3s2)cc1	-6.2%	?	?	?	/
O=C(Nc1ccc(N2CCN(C(=O)c3ccco3)CC2)cc1)c1ccco1	-5.3%	4.4%	?	-5.2%	-0.4
Cc1cc(NC(=O)N2CC=C(c3c[nH]c4ccccc34)CC2)ccc1Br	?	-9.9%	7.94µM*	12.6µM*[quencher]	/

High-throughput results: PubChem BioAssay, National Center for Advancing Translational Sciences (NCATS)
